Laboratory results: PMC5540273 (PLoS ONE, 2017)

Test system: SRPK3
Settings: concentration: 1 μM, replicates: in singlicate; n = 1
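Note: KINOMEscan kinase panel screen.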

Compared with `CC(=O)Nc1nc2cnc(Nc3cc(NC(=O)c4cccc(C5(C#N)CC5)c4Cl)ccc3C)nc2s1`, `CC(=O)N1CCN(c2ccc(Nc3nccc(-c4sc(C(C)C)nc4-c4cccc(NS(=O)(=O)c5cccc(Cl)c5)c4)n3)cn2)CC1` [GSK1660437] is higher in “%Inh” value: 0% for the first, 44% for the second.

`Cl.Cl.NCC(NC(=O)c1cc(-c2ccccc2)c(-c2ccnc3[nH]ccc23)s1)c1ccccc1` (stereo not shown) [GSK1321561] and `Cl.c1ccc(-c2ccc3c(Nc4ccc5[nH]ccc5c4)ccnc3c2)nc1` [GW440138] are the same in “%Inh” value: 0% for the first, 0% for the second.

Going from `COc1cccc(C2=C(Nc3ccc(Cl)c(C(=O)O)c3)C(=O)NC2=O)c1` [SB-390769] to `Cl.NC(=O)c1cccc(Nc2nccc(Nc3ccc(Oc4c(Cl)cccc4Cl)c(Cl)c3)n2)c1` [GW659009], the “%Inh” value falls from 17% to 6%.

`O=c1[nH]cc(-c2ccc(N3CCOCC3)cc2)c2sc(-c3cn[nH]c3)cc12` [GSK2276055] and `CC(C)c1nc(-c2cccc(NS(=O)(=O)c3c(F)cccc3F)c2F)c(-c2ccnc(Nc3ccc(N4CCOCC4)nc3)n2)s1` [GSK2008607] are the same in “%Inh” value: 0% for the first, 0% for the second.

First: Cn1cc(-c2ccc3c(c2)CCN3C(=O)Cc2cccc(F)c2)c2c(N)ncnc21 [GSK2603358]
Second: CCc1ccc(-c2ccc3c(c2)-c2c(cnn2C)S(=O)(=O)N3C)cc1
The “%Inh” value of the first is lower: 9% for the first, 18% for the second.

Compared with `CN1CCN(CCCNc2nccc(-c3c(-c4ccc(F)cc4)nn4cc(C(F)(F)F)ccc34)n2)CC1` [GW621581], `Clc1ccc(-c2nn3ncccc3c2-c2ccnc(Nc3ccc4c(c3)OCCO4)n2)cc1` [GW829116] is lower in “%Inh” value: 16% for the first, 0% for the second.

Going from `Cc1ccc(C(=O)Nc2ccc(Nc3ccnc4cc(-c5nccs5)ccc34)cc2O)cc1.Cl` [GW494702] to `Cl.c1ccc(-c2ccc3c(Nc4ccc5[nH]ncc5c4)ccnc3c2)nc1` [GW440137], the “%Inh” value falls from 13% to 0%.

Compared with `CC(C)(C)c1ccc2nccc(Nc3cccc(O)c3)c2c1` [GW856795], `Oc1cc(Nc2ccnc3cc(I)ccc23)ccc1F` [GW552771] is lower in “%Inh” value: 20% for the first, 9% for the second.

First: Nc1n[nH]c2cnc(-c3ccccc3)cc12 [SB-642124]
Second: c1ccc(-c2cnc3nccnn23)cc1 [AH20685]
The “%Inh” value of the first is higher: 24% for the first, 0% for the second.

Going from `O=C(Nc1n[nH]c2nc(-c3ccc(O)cc3)ccc12)C1CC1` [SB-710363] to `C[C@@H]1CC[C@@H](C(=O)Nc2ccccc2)CN1c1cc(-c2ccc3c(N)n[nH]c3c2)nc(N)n1` [GSK2286062], the “%Inh” value falls from 25% to 0%.

Compared with `c1ccc(-c2n[nH]cc2Nc2ccnc3ccccc23)nc1` [GW694077], `O=C(Nc1ccccc1F)NC1CCN(c2ccnc(Nc3ccc(F)cc3)n2)CC1` [GSK1379800] is lower in “%Inh” value: 90% for the first, 0% for the second.

`COc1ccc(Nc2nccc(N3CCC(NC(=O)Nc4cccc(OC)c4)C3)n2)cc1` (stereo not shown) [GSK1379742] and `COc1ccc(CNC(=O)NC2CCN(c3ccnc(Nc4ccc(F)cc4)n3)CC2)cc1` [GSK1379788] are the same in “%Inh” value: 0% for the first, 0% for the second.

Compared with `COc1cc(Nc2nccc(-c3c(-c4cccc(NC(=O)c5c(F)cccc5F)c4)nn4ccccc34)n2)cc(OC)c1OC` [GSK323521], `COc1cc(Nc2ncc3c(C)nc(-c4cc5ccccc5[nH]4)n3n2)cc(OC)c1OC` [GW869516] is lower in “%Inh” value: 30% for the first, 19% for the second.

Compared with `C[C@@H](Oc1cc(-n2cnc3cc(-c4ccnc(NCCS(C)(=O)=O)c4)ccc32)sc1C(N)=O)c1ccccc1Cl` [GSK907232], `COc1ccc(-c2coc3ccc(-c4nnc(SCc5ccc(OC)c(C(F)(F)F)c5)o4)cc23)cc1` is lower in “%Inh” value: 82% for the first, 0% for the second.
